High-throughput results: PubChem BioAssay, several laboratories
Only some compounds are listed: those with a hit (about 4.6% of all), similar ones and a draw of the others.
TIM10 inh = growth inhibitors of TIM10 yeast strain. 330,000 tested, 1.4% active. inhibition, % at 10 µM. S. cerevisiae TIM10 strain growth, BacTiter-Glo luminescence, 24 h;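 active = inhibition of 40% or more at the single tested concentration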;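 also: wild-type TIM10 isogenic control strain grown at permissive 25 °C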
tim23-1 inh = growth inhibitors of tim23-1 mutant yeast; S. cerevisiae tim23-1 growth, BacTiter-Glo luminescence, 24 h; inhibition, % at 20 µM; 330,000 tested, 1.3% active;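 active = growth inhibition of the mutant yeast at or above 50%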;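 also: temperature-sensitive mutant grown at 25 °C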
SKKanGAS inh = SKKanGAS growth inhibition | S. pyogenes SKKanGAS, kanamycin growth, BacTiter-Glo, 6 h | inhibition, % at 7.5 µM | 300,000 tested, 1.3% active | AID 1662;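 active = mean replicate score, as percent of positive control median, at least 50; inconclusive = mean below 50 but one replicate at or above 50; inactive = mean and every replicate below 50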;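 also: strain carries kanamycin resistance gene driven by streptokinase promoter and grows in 40 µg/ml kanamycin; loss of luminescence reflects streptokinase promoter inhibition or plain growth inhibition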
NLRP3 yeast inh = inhibitors of NALP3 inflammasome in yeast. Yeast reconstituted NLRP3/ASC/caspase-1, beta-gal luminescence, 24 h. inhibition, % at 10 µM. 330,000 tested, 0.39% active. AID 2825;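 active = inhibition of 50% or more; inactive = inhibition below 50%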
tim10-1 inh = inhibits growth of tim10-1 mutant yeast. S. cerevisiae tim10-1 ts strain growth, BacTiter-Glo, 24 h. inhibition, % at 20 µM. 330,000 tested, 2.2% active. AID 463190;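 active = inhibition of at least 40%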;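 also: mutant grown at 25 °C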
tim10-1 confirm = confirmation of tim10-1 mutant yeast growth inhibitors; shares compounds with tim10-1 inh; S. cerevisiae tim10-1 ts strain growth, BacTiter-Glo, 24 h; inhibition, % at 20 µM; 7,400 tested, 56% active; AID 463213;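 active = inhibition of yeast growth at or above a set limit in either of two repeat tests at 20 µM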;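 also: tim10-1 mutant grown at permissive 25 °C to find synthetic lethal compounds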
Each line names hits and unclear results; the compound was inactive in the other large screens (follow-up assays come after a bar, where shown).

COc1ccc(/C=C/C(=O)CCC(=O)O)cc1	none
Cc1ccccc1NC(=O)c1ccc([N+](=O)[O-])o1	tim10-1 inh 51 | tim10-1 confirm 42
CN1C(N)=NC(=O)/C1=C\c1ccc(Br)cc1	none
COc1cc(NC(=O)CCc2nnc3ccc(N4CCC5(CC4)OCCO5)nn23)cc(OC)c1	none
Cc1ccc(Sc2ccc([N+](=O)[O-])cc2[N+](=O)[O-])nc1	tim10-1 inh 40 | tim10-1 confirm 37
N=C1/C(=C\c2ccc(-c3cc(Cl)cc(Cl)c3)o2)C(=O)N=C2SC=C(c3ccccc3)N12	none
CC(NC(=O)c1cccc(Cl)c1)C1CC2CCC1C2 (configuration not stated)	tim10-1 inh 45 | tim10-1 confirm 35
Cc1cc(C)nc(-n2nc(C)cc2NC(=O)CN2CCCC(C)C2)n1 (configuration not stated)	tim10-1 inh 44 | tim10-1 confirm inactive
Cc1ccccc1Nc1nc(-c2cccnc2)nc2ccccc12	tim10-1 inh 43 | tim10-1 confirm inactive
COc1cccc2c1O/C(=N\O)C(C(=O)Nc1cccc(Br)c1)C2 (configuration not stated)	none (no result: TIM10 inh, tim23-1 inh, NLRP3 yeast inh, tim10-1 inh)
CCc1nc(N2CCCCC2C(=O)O)c2oc3ccccc3c2n1 (configuration not stated)	none
Cc1ccc(-c2csc3ncnc(-n4nnc5ccccc54)c23)cc1C	tim10-1 inh 42 | tim10-1 confirm 31
Cn1cccc1/C=C1\CCC/C(=C\c2cccn2C)C1=O	tim10-1 inh 50 | tim10-1 confirm inactive
O=C1COc2ccccc2N1Cc1c(F)cccc1Cl	none
Cc1ccc(C(=O)N2CCN(c3ccc(C(F)(F)F)cn3)CC2)c(C)c1	tim10-1 inh 44 | tim10-1 confirm inactive
Cc1ccc(NC(=S)Nc2cccc3ccccc23)cc1F	tim10-1 inh 49 | tim10-1 confirm inactive
NC(=O)N/N=C/c1ccc([N+](=O)[O-])o1	none (no result: SKKanGAS inh)
CC(=O)C1=C(c2ccccc2)OC(N)=C(C#N)C1c1ccccc1C (configuration not stated)	tim10-1 inh 45 | tim10-1 confirm inactive
COc1ccc(Cl)cc1NC(=O)CN(C)C(=O)c1cc(-c2ccncc2)nc2ccccc12	none
COc1ccc(C(=O)NC2CCCc3c2cnn3-c2cc(F)cc(F)c2)c(OC)c1OC (configuration not stated)	tim10-1 inh 41 | tim10-1 confirm 28
CC(=O)c1ccc(NC(=S)Nc2cccc3ccccc23)cc1	tim10-1 inh 41 | tim10-1 confirm inactive
C[C@H](NC(=O)c1ccccc1Cl)C(=O)OC(C(=O)Nc1cc(C(F)(F)F)ccc1Cl)c1ccccc1 (some centres not stated)	none
O=C(NCC1COc2ccccc2O1)c1cc(S(=O)(=O)N2CCOCC2)ccc1F (configuration not stated)	none (no result: SKKanGAS inh)
Cc1ccc(Cc2nc(-c3ccccn3)no2)cc1	none
CSc1ncc(Cl)c(C(=O)Nc2nnc(SC/C=C/c3ccccc3)s2)n1	tim10-1 inh 42 | tim10-1 confirm 39
CCCCC(NC(=O)c1ccc(C#N)cc1)C(=O)NCCC (configuration not stated)	none (no result: SKKanGAS inh)
CCCC(=O)N1CCN(c2ccc(NC(=O)C(C)(C)C)cc2Cl)CC1	none
O=C(COC(=O)c1cc(S(=O)(=O)Nc2ccccc2Cl)ccc1O)Nc1ccc(F)c(F)c1F	none (no result: SKKanGAS inh)
COc1cc(/C=C/c2ccc3cccc([N+](=O)[O-])c3n2)ccc1OCC#N	none
CCCN(CCC)S(=O)(=O)c1ccc(C(=O)Nc2nnc(CSC)o2)cc1	none
Cc1ccc2c(c1)C(=O)CC(c1ccc3c(c1)OCCO3)O2 (configuration not stated)	none
COc1cc(-c2nc(-c3cccc(C(F)(F)F)c3)no2)cc(OC)c1OC	tim10-1 inh 41 | tim10-1 confirm 31
COc1ccc(C)cc1NC(=O)c1ccc2c(=O)n3c(nc2c1)CCCCC3	tim10-1 inh 41 | tim10-1 confirm inactive
Cc1nc2sc3c(=O)[nH]nnc3c2c(C)c1Br	tim10-1 inh 42 | tim10-1 confirm inactive
CCCN(CCC)S(=O)(=O)c1ccc(C(=O)Nc2nnc(-c3cc(OC)cc(OC)c3)o2)cc1	SKKanGAS inh 102.1, tim10-1 inh 41.1 | tim10-1 confirm inactive
COc1ccc(N2CCN(C(=O)CCCN3C(=O)c4cccc5cccc(c45)C3=O)CC2)cc1	tim10-1 inh 49.1 | tim10-1 confirm inactive
CC(c1ccco1)N(C(=O)c1ccccc1NS(=O)(=O)c1cccc([N+](=O)[O-])c1)c1ccccn1 (configuration not stated)	tim10-1 inh 42 | tim10-1 confirm 34
CCCCn1nc(NC(=O)c2cccs2)c2cc3ccccc3nc21	tim10-1 inh 48 | tim10-1 confirm 39
Cc1nc(CC(=O)NNS(=O)(=O)c2cccc(Cl)c2Cl)cs1	none (no result: SKKanGAS inh)
O=C(CN1CCN(Cc2ccccc2Cl)CC1)N/N=C/c1ccccn1	none
Cc1ccc2[nH]c3c(N4CCc5ccccc5C4)ncnc3c2c1	none
CCn1c(-c2cc(Br)cc(OC)c2O)nc2cc(S(=O)(=O)N(C)C)ccc21	tim10-1 inh 43 | tim10-1 confirm inactive
COc1cccc(NS(=O)(=O)NC(=O)c2cn(C)c3ccccc23)c1	none
CCOC(=O)c1ccc(N2C(=O)CC(C(=O)OC)=C2C)cc1	tim10-1 inh 54 | tim10-1 confirm 38
O=C1/C(=C/c2cccnc2)CC/C1=C\c1cccnc1	none
O=C1c2ccsc2SCCN1Cc1cccc(Cl)c1	none
CCCc1cc(C(=O)Cc2ccc(C(=O)OCC)o2)c(O)cc1O	tim10-1 inh 45.1 | tim10-1 confirm inactive
O=C1CCC(/C=C/c2ccccc2)=NN1Cc1ccccc1Cl	none
Cc1cccc2[nH]c3c(N4CCC5(CC4)OCCO5)ncnc3c12	tim10-1 inh 51 | tim10-1 confirm 32
O=C(CCOc1cccc(Br)c1)Nc1ccc(F)c(S(=O)(=O)N2CCOCC2)c1	none (no result: SKKanGAS inh)
CCc1ccc(C(=O)c2oc3nc(C)cc(C)c3c2N)cc1	tim10-1 inh 45 | tim10-1 confirm 33
c1ccc(N=Nc2ccc3cccccc2-3)cc1	none
O=C(/C=C/c1ccccc1)CC(O)(c1ccccc1)C(F)(F)F (configuration not stated)	tim10-1 inh 45 | tim10-1 confirm 39
CCOC(=O)N1CCC(NC(=O)c2ccc(CS(=O)c3cccc(Cl)c3)o2)CC1 (configuration not stated)	none
Nc1nc(-c2ccccc2)c(N=Nc2ccccc2Cl)s1	tim10-1 inh 55 | tim10-1 confirm inactive
Nc1nc(-c2ccc(Br)cc2)cs1	tim10-1 inh 55.8 | tim10-1 confirm 46.4
Cc1cc(OCC(=O)Nc2sc3c(c2C#N)CC(C)(C)NC3(C)C)c(C(C)C)cc1Cl	tim10-1 inh 46.7 | tim10-1 confirm inactive
